The list is not random: actives were taken first. Their share in the collection is about 7.4%.
ELG1 genotox: induces genotoxicity in HEK293T cells with luciferase-tagged ELG1. Potency, µM (series often up to 46 µM), without a hit: top-dose activity change, positive = activation, most hits filed as activators. 330,000 compounds, 1.3% hits. AID 504466. HEK293T ELG1-luciferase reporter, luminescence, 16 h; note: % of control where 0% means no effect; nearly all actives have a fitted effect of over 60% in size
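16 hr compound incubation (37 °C, 5% CO2) of HEK293T cells carrying luciferase-tagged ELG1; luciferase then measured by ONE-Glo luminescence after 30 min at RT.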
SMN2 splice enh: SMN2 splice variant enhancement; HEK293 SMN2-luciferase splicing reporter, luminescence, 30-36 h; Potency, µM (top dose mostly 46.1 µM), for the others: at the top dose activity change, positive = activation, actives largely listed as activators; 210,000 compounds, 2.8% hits; AID 1458; note: % of control where 0% means no effect; nearly all actives have a fitted effect of over 55% in size
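HEK293 cells carry an SMN2 minigene-luciferase reporter in which exon 7 inclusion puts luciferase in frame. Cells were seeded at 2000 cells/well, attached for 10-12 hours, then exposed to compounds for 30-36 hours at 37C before ONE-Glo luminescence.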
Luc counter: counter-screen: inhibitors of Kinase-Glo firefly luciferase; Q27757; Kinase-Glo luciferase, ATP luminescence, 8 min; Potency, µM (doses to about 38.3 µM), without a hit: at the top dose activity change, negative = inhibition, usual class: inhibitors; 200,000 compounds, 0.28% hits; AID 1379; note: % is set by controls: 0 for no effect and ±100 for the full control effect; nearly all actives have a fitted effect of over 60% in size
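Compound is pinned into ATP-containing buffer (10 uM ATP, imidazole pH 7.2, 7 mM MgCl2). Kinase-Glo luciferase reagent is then added. Light output is recorded following an 8-min room-temperature incubation.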
NPC1 prom act: activates the NPC1 promoter; AID 485313; 320,000 compounds, 2.4% hits; Huh7 NPC1 promoter luciferase reporter, 24 h; Potency, µM (series often up to 9.22 µM), without a hit: at the top dose activation, hits mostly activators; note: % of control where 0% means no effect; nearly all actives have a fitted effect of over 60% in size
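Stable NPC1-promoter luciferase Huh7 line; cpd (DMSO) 24 h, 37 °C, 5% CO2; Amplite luciferase reagent 10 min RT; luminescence readout. qHTS format.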
Rab9 prom act: activates the Rab9 promoter; Huh7 Rab9 promoter-luciferase reporter, luminescence, 24 h; Potency, µM (top dose mostly 9.22 µM), for inactives: at the highest dose activation, negative = inhibition, most hits filed as activators; 320,000 compounds, 2.8% hits; note: % of control where 0% means no effect; nearly all actives have a fitted effect of over 60% in size
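Huh7 cells stably carrying a Rab9 promoter-luciferase reporter, 1500 cells per well in OP-MEM I with 10% FBS, treated with compound 24 hours at 37C. Luciferase activity read by luminescence after 10 minutes with Amplite reagent.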
FLuc modulator: counter-screen for miR-21 project: firefly luciferase inhibitors or activators; 360,000 compounds, 6.9% hits; P08659; Potency, µM (series often up to 57.5 µM), for inactives: at the top dose activity change, negative = inhibition, usual class: inhibitors; purified FLuc, Km substrates, luminescence inhibition;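 note: plate controls were vehicle for no effect and reference inhibitor for full effect; nearly all actives have a fitted effect of over 55% in size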
Target sequence (P08659 whole entry, looked up): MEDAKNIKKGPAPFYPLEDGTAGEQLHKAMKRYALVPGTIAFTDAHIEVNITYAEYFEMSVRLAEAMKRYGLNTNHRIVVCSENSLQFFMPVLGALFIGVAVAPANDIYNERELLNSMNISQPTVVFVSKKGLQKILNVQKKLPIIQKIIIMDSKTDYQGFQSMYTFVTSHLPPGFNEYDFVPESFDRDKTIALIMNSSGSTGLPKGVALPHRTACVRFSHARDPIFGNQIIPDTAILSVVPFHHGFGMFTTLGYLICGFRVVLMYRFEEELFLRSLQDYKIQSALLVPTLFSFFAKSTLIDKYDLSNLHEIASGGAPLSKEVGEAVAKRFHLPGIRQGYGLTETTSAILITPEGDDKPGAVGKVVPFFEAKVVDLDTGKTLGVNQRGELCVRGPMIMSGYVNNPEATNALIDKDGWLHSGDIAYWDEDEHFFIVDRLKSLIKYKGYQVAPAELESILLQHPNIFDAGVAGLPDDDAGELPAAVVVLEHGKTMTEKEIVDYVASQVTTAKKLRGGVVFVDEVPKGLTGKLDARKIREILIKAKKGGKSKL
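Purified P. pyralis luciferase (10nM final) with 10uM D-luciferin and 10uM ATP (Km levels) in 50mM Tris acetate pH 7.5, 10mM Mg acetate, 0.01% Tween-20, 0.05% BSA; qHTS 6-point titration, ~60 µM downward; luminescence read.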
An asterisk follows results filed as active. Calls come from the whole dose curve; as a rule, active = well fitted curve in the direction sought with a large enough effect; inconclusive = small, poorly fitted or top-dose-only effect, or another doubt; inactive = no such curve, though single readings can be large; an effect the other way counts as inactive or inconclusive. Potency is the fitted concentration of half-maximal effect.

CC(C)C(NS(=O)(=O)c1ccc2c(c1)oc(=O)n2C)C(=O)N1CCN(c2cccc(Cl)c2)CC1 (configuration not stated) was read as SMN2 splice enh 31% and FLuc modulator 5%.
COc1ccccc1CNC(=O)C1CCCN(c2nnc(-n3c(C)ccc3C)s2)C1 (configuration not stated) was read as SMN2 splice enh -3% and FLuc modulator -6%.
Cc1nc(NC2CCCCC2)c2nc(-c3ccccc3)n(C(C)CN(C)C)c2n1 (configuration not stated) was read as SMN2 splice enh -9% and Luc counter 0%.
Screening CCOc1ccc2oc(=O)cc(CN3CCN(c4ccc(Cl)cc4)CC3)c2c1 returned SMN2 splice enh -1% and FLuc modulator -2%.
`COc1cc(Cl)ccc1OCc1cc(C(=O)NCc2cc(C(C)C)no2)no1` gave ELG1 genotox inconclusive, NPC1 prom act inconclusive, Rab9 prom act 1.3µM* and FLuc modulator 9.5µM*.
Cc1ccc(/C=c2\sc3nc(-c4ccco4)nn3c2=O)o1 was read as ELG1 genotox -5%, SMN2 splice enh 14%, Luc counter -8%, NPC1 prom act 5%, Rab9 prom act -1% and FLuc modulator inconclusive.
`CCOC(=O)CNC(=O)CSc1nnc(NC(=O)c2ccc(C)cc2)s1` gave ELG1 genotox inconclusive, SMN2 splice enh 5µM*, Luc counter -7%, NPC1 prom act 1.8µM*, Rab9 prom act 0.56µM* and FLuc modulator 0.6µM*.
Clc1cccc(N/N=C/c2ccc(N3CCOCC3)s2)c1 was read as ELG1 genotox -9%, SMN2 splice enh -5%, Luc counter 1%, NPC1 prom act -1%, Rab9 prom act 21% and FLuc modulator 9.5µM*.
For O=C(Oc1ccccc1Cl)c1ccc2c(=O)n3c(nc2c1)CCC3 the results were ELG1 genotox inconclusive, NPC1 prom act -5%, Rab9 prom act 0% and FLuc modulator 17µM*.
N/C(=N\OC(=O)c1ccccc1Br)c1ccc([N+](=O)[O-])cc1 was read as ELG1 genotox inconclusive, NPC1 prom act 4µM*, Rab9 prom act 3.5µM* and FLuc modulator 5.4µM*.
Screening CN(c1ccccc1)c1nc2ccsc2c(=O)s1 returned ELG1 genotox 13µM*, SMN2 splice enh inconclusive, Luc counter -2%, NPC1 prom act inconclusive, Rab9 prom act 3.2µM* and FLuc modulator 12µM*.
Screening Cc1cc(NC(=O)Nc2ccc(N(C)C)cc2)c2cc(F)cc(F)c2n1 returned Luc counter 2%.
Screening O=C(Nc1ccncc1)c1cc2ccccc2cc1O returned ELG1 genotox inconclusive, NPC1 prom act 2µM*, Rab9 prom act 1.4µM* and FLuc modulator 1.7µM*.
`O=C(Nc1ccc(-c2nc3ccccc3o2)cc1)c1ccc2c(c1)OCO2` gave SMN2 splice enh -4%, Luc counter -7% and FLuc modulator 5%.
`O=[N+]([O-])c1cc(Cl)ccc1NCCNS(=O)(=O)c1ccccc1` gave ELG1 genotox 1%, SMN2 splice enh -20%, Luc counter -1%, NPC1 prom act 2%, Rab9 prom act -3% and FLuc modulator 27µM*.
`COc1ccc(NC(=O)C(NC(=O)/C=C\c2ccc3c(c2)OCO3)c2ccccc2)cc1` (configuration not stated) gave SMN2 splice enh 2µM* and FLuc modulator 0%.
`O=C(NCCc1ccc(Cl)cc1)C1CCN(S(=O)(=O)c2ccc3[nH]ccc3c2)CC1` gave FLuc modulator -1%.
CCN(c1ccccc1)S(=O)(=O)c1c(-c2ccc(C)cc2)csc1C(=O)OC was read as FLuc modulator -10%.
CN(C)S(=O)(=O)c1ccc(NC(=O)/C=C/c2ccccc2Cl)cc1 was read as ELG1 genotox 1%, SMN2 splice enh 9%, Luc counter 1%, NPC1 prom act 4%, Rab9 prom act 8% and FLuc modulator 21µM*.
O=C(COc1ccc(Br)cc1)Nc1ccc(NC(=O)c2ccccc2)cc1 was read as ELG1 genotox 17%, NPC1 prom act 24%, Rab9 prom act 18% and FLuc modulator 0%.
COCC(C)N=C1NN=C(c2cc(C)n(Cc3ccccc3Cl)c2C)CS1 (configuration not stated) was read as ELG1 genotox inconclusive, SMN2 splice enh -16%, Luc counter 1%, NPC1 prom act inconclusive, Rab9 prom act inconclusive and FLuc modulator 7.6µM*.
Screening O=C(/C=C/NNC(=O)c1ccccc1)c1ccccc1 returned ELG1 genotox inconclusive, SMN2 splice enh 1%, Luc counter 4%, NPC1 prom act 5%, Rab9 prom act -1% and FLuc modulator inconclusive.
For O=c1/c(=C\c2ccc3c(c2)OCO3)sc2n1CCCN=2 the results were ELG1 genotox 3.3µM*, SMN2 splice enh inconclusive, Luc counter -27%, NPC1 prom act 0.89µM*, Rab9 prom act 3.5µM* and FLuc modulator 4.3µM*.
`CCc1ccc(OCC(=O)NC(=S)Nc2ccc(F)cc2)c(Br)c1` gave ELG1 genotox 12%, SMN2 splice enh -16%, Luc counter -2%, NPC1 prom act 0%, Rab9 prom act -2% and FLuc modulator inconclusive.
`CCOC(=O)c1cc(S(=O)(=O)N2CCN(c3ccc(F)cc3)CC2)[nH]n1` gave FLuc modulator -6%.
CCOc1ccc(C(=O)NCCn2cc(SCC(=O)Nc3cc(C)on3)c3ccccc32)cc1 was read as ELG1 genotox -4%, SMN2 splice enh -23%, Luc counter -3%, NPC1 prom act 0%, Rab9 prom act 1% and FLuc modulator 12µM*.
For COc1ccccc1N1CCN(C(=O)CSc2n[nH]c(-c3ccccc3Cl)n2)CC1 the results were FLuc modulator -16%.
